The record followed here is PubChem BioAssay (NCATS).

Results filed as inconclusive are left out. Entries that show only a call come without a potency. The source made the active and inactive calls. The call rests on the fitted dose curve; in most records, active means well fitted inhibition curve with a large enough effect; inconclusive means small, poorly fitted or top-dose-only effect; inactive means flat fitted curve, though single readings scatter.

Chain of Calcium and integrin-binding protein 1 (Homo sapiens) (Q99828 whole entry, looked up): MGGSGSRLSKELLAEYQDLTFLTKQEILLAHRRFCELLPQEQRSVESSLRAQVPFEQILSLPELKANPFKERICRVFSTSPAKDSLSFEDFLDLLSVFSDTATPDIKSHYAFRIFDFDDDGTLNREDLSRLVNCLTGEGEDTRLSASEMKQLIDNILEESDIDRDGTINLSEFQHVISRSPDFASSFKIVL

This assay deals with Calcium and integrin-binding protein 1 (Homo sapiens) (UniProt Q99828). Kind of assay: Primary qHTS for Identification of Calcium Integrin Binding Protein 1 (CIB1) Competitor (AID 1508620). Further: top concentration of the series differs between compounds. As to conditions: CIB1-GST / FITC-alphaIIb peptide fluorescence polarization; series mostly up to 114 µM. The essentials:
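Fluorescence polarization competition: GST-tagged CIB1 (1 uM final) preincubated with compound 15 min at room temperature, then FITC-labelled alphaIIb peptide (100 nM final) added. After 15 min at room temperature, polarization read at Ex 480/Em 540.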
As to `Cc1ccc(S(=O)(=O)Nc2cnccc2C(=O)Nc2ccccc2)cc1`, the Potency result is “inactive”.
Under `Cc1ccc(S(=O)(=O)Nc2cc(F)c(F)cc2C(=O)Nc2nc(-c3ccccc3)cs2)cc1` stands “inactive”; under `CCN(CC)CCCC(C)n1c(-c2ccccc2)nc2c(NCCOC)nc(C)nc21` (stereo not drawn), “inactive”.
Under `O=C(CSc1nc2ccc(S(=O)(=O)N3CCOCC3)cc2[nH]1)N1CCOCC1` stands “inactive”; under `COc1ccc(NC(=O)c2cc(-c3ccc(C)c(C)c3)nc3ccccc23)cc1`, “inactive”; under `CCCn1c(C)nc2c(N(CCOC)CCOC)nc(C)nc21`, “inactive”.
Take `Cc1nc(NC2CCCCC2)c2nc(-c3ccccc3)n(CCCN(C)C)c2n1`: the Potency entry was “inactive”.
Consider `CCN(CC)CCCn1c(-c2ccccc2)nc2c(N(CCOC)CCOC)nc(C)nc21`, for which the Potency entry was “inactive”.
`CCCn1c(C)nc2c(N3CCOCC3)nc(C)nc21`: the Potency result was “inactive”.
For `O=C(Cc1ccccc1)Nc1sc2c(c1C(=O)Nc1ccc(Cl)cc1)CCCC2`, the Potency entry was “inactive”.
Consider `COCCN(CCOC)c1nc(C)nc2c1nc(-c1ccccc1)n2CC1CCN(C)CC1`, for which the Potency entry is “inactive”.
For `CCN(CC)CCn1c(-c2ccccc2)nc2c(NC3CCCCC3)nc(C)nc21`, the Potency entry was “inactive”.
Regarding `Cc1ccc(S(=O)(=O)Nc2cnccc2C(=O)Nc2nc(-c3ccncc3)cs2)cc1`, the Potency entry is “inactive”.
`CCCCNc1nc(C)nc2c1nc(-c1ccccc1)n2CCCCN(CC)CC`: the Potency entry is “inactive”.
As to `Cc1ccc(S(=O)(=O)Nc2cnccc2C(=O)Nc2ccc(N3CCOCC3)cc2)cc1`, the Potency result was “inactive”.
In the case of `Cc1ccc(S(=O)(=O)Nc2cnccc2C(=O)Nc2nc(-c3ccc(Cl)c(Cl)c3)cs2)cc1`, the Potency result is “inactive”.
With `CC(=O)Nc1ccc(S(=O)(=O)Nc2nccs2)cc1`, the Potency entry is “inactive”.
As for `O=c1[nH]c(CN2CCOCC2)nc2sc3c(c12)CCCC3`, the Potency result is “inactive”.
Under `Cc1nc(NC2CCCCC2)c2nc(-c3ccccc3)n(CCN3CCCCC3)c2n1` stands “inactive”.
Regarding `CCCn1c(-c2ccc(F)cc2)nc2c(NCCN(CC)CC)nc(C)nc21`, the Potency entry was “inactive”.
For `Cc1ccc(S(=O)(=O)Nc2ccccc2C(=O)Nc2nc(-c3ccc(Cl)cc3)cs2)cc1`, the Potency result is “inactive”.
Regarding `COc1ccc(C(=O)Nc2nc(-c3ccccc3)cs2)c(OC)c1`, the Potency entry is “inactive”.
With `O=C(Nc1nc(-c2ccccc2)cs1)c1ccncc1NS(=O)(=O)c1ccc(N2CCCC2=O)cc1`, the Potency result was “inactive”.
For the compound `CCS(=O)(=O)N1CCC(C(=O)Nc2ccc(S(=O)(=O)Nc3nccs3)cc2)CC1`, the Potency result is “inactive”.
Turning to `CCCn1c(-c2ccc(F)cc2)nc2c(N3CCN(Cc4nc(OC)cc(OC)n4)CC3)nc(C)nc21`, the Potency entry was “inactive”.
Consider `CCCn1c(C)nc2c(Nc3ccccc3)nc(C)nc21`, for which the Potency result is “inactive”.
Under `CCN(CC)CCCCn1c(-c2ccccc2)nc2c(NC3CCCCC3)nc(C)nc21` stands “inactive”; under `Cc1ccc(-c2cc(C(=O)Nc3ccc(C(=O)O)cc3)c3ccccc3n2)cc1C`, “inactive”.
